Measurements taken from PubChem BioAssay (Tox21).
Inconclusive results are not listed. Where a call stands in place of a potency, no number is given. Activity calls are given as the source filed them. Calls follow the shape of the full dose curve.

Assay: qHTS assay to identify small molecule antagonists of the estrogen receptor alpha (ER-alpha) signaling pathway using the BG1 cell line (AID 743080);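 also: BG1 cells stimulated with 17beta-estradiol alongside compound; nearly all actives have a fitted effect of over 25% in size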
Details: BG1Luc4E2 ERE-luciferase antagonist mode, luminescence; series mostly up to 70.3 µM
Description: National Center for Advancing Translational Sciences [NCATS]
NIH Chemical Genomics Center [NCGC]
U.S. Environmental Protection Agency [EPA]
National Institutes of Environmental Health Sciences [NIEHS]
National Toxicology Program [NTP]
U.S. Food and Drug Administration [FDA]
Estrogen receptor (ER), a nuclear hormone receptor, plays an important role in development, metabolic homeostasis and reproduction. Endocrine disrupting chemicals (EDCs) and their interactions with steroid hormone receptors like ER causes disruption of normal endocrine function. Therefore, it is important to understand the effect of environmental chemicals on the ER signaling pathway. To identify ER antagonists, BG1-Luc-4E2 cell line (provided by Dr. Michael Denison from University of California) has been used to screen the Tox21 10K compound library. BG1Luc4E2 cell line endogenously expresses full-length ER-alpha and is stably transfected with a plasmid containing four estrogen responsive elements (ERE) upstream of a luciferase reporter gene.
Tox21 Assay Protocol Summary:
BG1-Luc-4E2 cells were cultured in phenol red free assay medium containing 10% charcoal stripped FBS for 5 days before the assay was performed. The cells were dispensed at 4,000 cells/4 uL of assay medium per well into white wall/solid-bottom 1536-well plates using a Multidrop Combi (ThermoFisher Scientific, Waltham, MA) dispenser. The assay plates were incubated at a 37C and 5% CO2 for 24 h, and then 23 nL of compounds dissolved in DMSO, positive controls or DMSO only was transferred to the assay plate using a Pintool station (Kalypsys, San Diego, CA), followed by addition of 1 uL of 17beta-estradiol in assay medium using a Flying Reagent Dispenser (Aurora Discovery, San Diego, CA). After the plates were incubated at 37 C and 5% CO2 for 21.5 h, 1 uL of CellTiter-Fluor reagent (Promega, Madison, WI) of measuring cytotoxicity was added using Flying Reagent Dispenser (FRD) to each well. The assay plates were incubated at 37 C and 5% CO2 for additional 30 min and the fluorescence intensity was quantified by a ViewLux plate reader (PerkinElmer, Shelton, CT). For measuring luciferase reporter gene activity, 4 uL of ONE-Glo reagent (Promega) was added to each plate using an FRD and luminescence was quantified by a ViewLux plate reader after 30 min incubation at room temperature.
Potency is read from the fitted curve at half-maximal effect.

Q: Which Potency does the source give for `CCN(CC)S(=O)(=O)c1ccc(C(=O)O)cc1` here?
A: Its Potency is “inactive”.

Q: Which Potency does the source give for `C1COCCO1` here?
A: Its Potency is “inactive”.

Q: For `CC(C)c1cccc(C(C)C)c1N`, which Potency is on record?
A: The Potency was “inactive”.

Q: For `O=S(=O)(c1cccc2cnccc12)N1CCCNCC1`, which Potency is on record?
A: The Potency was 6.68 µM (active).

Q: For `OCc1ccccn1`, which Potency is on record?
A: Its Potency is “inactive”.

Q: With `CCCCCCOC(=O)c1ccccc1O` as the compound, how does the Potency read?
A: Its Potency is “inactive”.

Q: With `CCCCN(CCO)CCO` as the compound, how does the Potency read?
A: Its Potency is “inactive”.

Q: Which Potency does the source give for `Nc1nc2c(ncn2CCC(CO)CO)c(=O)[nH]1` here?
A: Its Potency is “inactive”.

Q: Which Potency does the source give for `COCc1ccc(COC)cc1` here?
A: The Potency was “inactive”.

Q: With `O=C(O)CCNC(=O)c1ccc(N=Nc2ccc(O)c(C(=O)O)c2)cc1` as the compound, how does the Potency read?
A: Its Potency is “inactive”.

Q: With `O=C(O)Cc1cc(I)c(Oc2cc(I)c(O)c(I)c2)c(I)c1` as the compound, how does the Potency read?
A: Its Potency is “inactive”.

Q: With `Nc1ccn(C2CO[C@H](CO)O2)c(=O)n1` (stereo not given in full) as the compound, how does the Potency read?
A: Its Potency is “inactive”.

Q: With `Cc1ccc(Nc2ccc(O)c3c2C(=O)c2ccccc2C3=O)cc1` as the compound, how does the Potency read?
A: Its Potency is “inactive”.

Q: With `CC(=O)N[C@@H](CCC(N)=O)C(=O)O` as the compound, how does the Potency read?
A: Its Potency is “inactive”.

Q: Which Potency does the source give for `CCCCc1ccc2cccc(S(=O)(=O)O)c2c1` here?
A: Its Potency is “inactive”.

Q: Which Potency does the source give for `CCOC(=O)Nc1ccc2c(c1)N(C(=O)CCN1CCOCC1)c1ccccc1S2` here?
A: Its Potency is “inactive”.

Q: Which Potency does the source give for `CC(C)(O)C(=O)c1ccc(OCCO)cc1` here?
A: The Potency was “inactive”.

Q: With `CCCCCCC(CCCCCCCCCCC(=O)OCC(COC(C)=O)OC(C)=O)OC(C)=O` (stereo not given) as the compound, how does the Potency read?
A: Its Potency is “inactive”.

Q: Which Potency does the source give for `NC(=O)c1ncn([C@@H]2O[C@H](CO)[C@@H](O)[C@H]2O)c1N` here?
A: The Potency was “inactive”.

Q: For `CC(C)(O)Cc1ccccc1`, which Potency is on record?
A: The Potency was “inactive”.

Q: With `CCC(=O)/C=C/c1ccc(OC)cc1` as the compound, how does the Potency read?
A: Its Potency is “inactive”.

Q: For `CN(C)C(=O)Nc1ccccc1`, which Potency is on record?
A: The Potency was “inactive”.

Q: For `CO[Si](CCCNCCC[Si](OC)(OC)OC)(OC)OC`, which Potency is on record?
A: The Potency was “inactive”.

Q: With `C/C=C1\C(=O)C[C@H]2[C@@H]3CCC4=CC(=O)CC[C@]4(C)[C@H]3CC[C@]12C` as the compound, how does the Potency read?
A: The Potency was “inactive”.

Q: With `C=C(C)[C@@H]1CCC2=CC(=O)C[C@@H](C)[C@]2(C)C1` as the compound, how does the Potency read?
A: The Potency was “inactive”.

Q: For `O=[N+]([O-])c1ccc(CCO)cc1`, which Potency is on record?
A: Its Potency is “inactive”.

Q: Which Potency does the source give for `C(=C(c1ccccc1)c1ccccc1)c1ccccc1` here?
A: The Potency was “inactive”.

Q: Which Potency does the source give for `CC(=O)O[C@H](CC(=O)[O-])C[N+](C)(C)C` here?
A: Its Potency is “inactive”.

Q: Which Potency does the source give for `CCCCCCOC(=O)CC(CC(=O)OCCCCCC)(OC(=O)CCC)C(=O)OCCCCCC` here?
A: The Potency was “inactive”.

Q: Which Potency does the source give for `C=CCn1c(=O)n([C@@H]2O[C@H](CO)[C@@H](O)[C@H]2O)c2nc(N)[nH]c(=O)c21` here?
A: Its Potency is “inactive”.

Q: Which Potency does the source give for `OCC(CO)(CO)COCC(CO)(CO)CO` here?
A: Its Potency is “inactive”.

Q: Which Potency does the source give for `CN1[C@@H]2CC[C@H]1CC(NC(=O)n1c(=O)[nH]c3ccccc31)C2` (stereo not given in full) here?
A: The Potency was “inactive”.

Q: For `CC(C)(O)c1ccccc1`, which Potency is on record?
A: Its Potency is “inactive”.

Q: With `NCCNC(=O)c1ccc(Cl)cn1` as the compound, how does the Potency read?
A: Its Potency is “inactive”.

Q: With `CCO[Si](CCCN=C=O)(OCC)OCC` as the compound, how does the Potency read?
A: Its Potency is “inactive”.

Q: Which Potency does the source give for `c1ccc2cnncc2c1` here?
A: The Potency was “inactive”.

Q: With `CC(C)(C)N(CCO)CCO` as the compound, how does the Potency read?
A: Its Potency is “inactive”.

Q: With `NS(=O)(=O)c1cc2c(cc1Cl)NC(CSCc1ccccc1)=NS2(=O)=O` as the compound, how does the Potency read?
A: The Potency was “inactive”.

Q: For `COc1cc(O)cc(O)c1`, which Potency is on record?
A: The Potency was “inactive”.

Q: Which Potency does the source give for `C=C(C)C(=O)OCCC(C)OC(=O)C(=C)C` (stereo not given) here?
A: Its Potency is “inactive”.
